Measured values as given in PubChem BioAssay AID1159580 (chemical genetic matrix, 2015).
“And” between values parts separate entries of the source, which are not always exact repeats. Equal values may be shown once. In all, about 5,500 compounds went through this assay and about 2,000 (36%) were called active. Inconclusive results (about 18%) are left out. Rule as the data show it: active = normalized growth mostly below about 0.91 (no sharp cut-off); inconclusive = no clear call, values can overlap the other calls; inactive = mostly above about 0.92. The list shows a part of the results.

Assay: chemical genetic growth profiling, strain panel (AID 1159580);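 also: tested at 20 µM; growth read once vehicle control cultures reached saturation at 30 °C; 1 = growth at the plate median or of vehicle wells; lower values mean less growth of the strain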
Settings: growth OD

Measured: normalized growth

CC(C)[N+](C)(CCOC(=O)C1c2ccccc2Oc2ccccc21)C(C)C
inactive: S. cerevisiae deletion strains, locus YJR075W, strain HOC1, active compounds read low 1.02 | S. cerevisiae deletion strains, locus YKL009W, strain mrt4, active compounds read low 1.02 | S. cerevisiae deletion strains, locus YKL068W, active compounds read low 1.01 | S. cerevisiae deletion strains, locus YKL085W, strain MDH1 (second series), active compounds read low 1.01 | S. cerevisiae deletion strains, locus YKL085W, strain MDH1, active compounds read low 1.01 | S. cerevisiae deletion strains, locus YKL160W, strain elf1, active compounds read low 1.04 | S. cerevisiae deletion strains, locus YKL190W, strain CNB1, active compounds read low 1.02 | S. cerevisiae deletion strains, locus YKR001C, strain vps1, active compounds read low 1.01 | S. cerevisiae deletion strains, locus YKR026C, strain gcn3, active compounds read low 0.997 | S. cerevisiae deletion strains, locus YKR091W, strain srl3, active compounds read low 0.994 | S. cerevisiae deletion strains, locus YLL001W, strain dnm1, active compounds read low 1.01 | S. cerevisiae deletion strains, locus YLL026W, active compounds read low 1.02 | S. cerevisiae deletion strains, locus YLL041C, strain sdh2, active compounds read low 1 | S. cerevisiae deletion strains, locus YLR027C, strain aat2, active compounds read low 1 | S. cerevisiae deletion strains, locus YLR039C, strain RIC1, active compounds read low 1.05 | S. cerevisiae deletion strains, locus YLR058C, strain SHM2, active compounds read low 1.01 | S. cerevisiae deletion strains, locus YLR102C, strain apc9, active compounds read low 1 | S. cerevisiae deletion strains, locus YLR113W, strain HOG1, active compounds read low 1.02 | S. cerevisiae deletion strains, locus YLR221C, strain rsa3, active compounds read low 0.996 | S. cerevisiae deletion strains, locus YLR258W, strain gsy2, active compounds read low 1.02 | S. cerevisiae deletion strains, locus YLR262C, strain YPT6 (second series), active compounds read low 1 | S. cerevisiae deletion strains, locus YLR262C, strain YPT6, active compounds read low 1.07 | S. cerevisiae deletion strains, locus YLR268W, strain sec22, active compounds read low 1.02 | S. cerevisiae deletion strains, locus YLR320W, strain mms22, active compounds read low 0.985 | S. cerevisiae deletion strains, locus YLR330W, strain CHS5, active compounds read low 1 | S. cerevisiae deletion strains, locus YLR342W, strain FKS1 (second series), active compounds read low 1.02 | S. cerevisiae deletion strains, locus YLR342W, strain FKS1, active compounds read low 1.02 | S. cerevisiae deletion strains, locus YLR357W, strain rsc2, active compounds read low 1.02 | S. cerevisiae deletion strains, locus YLR370C, strain arc18, active compounds read low 1.01 | S. cerevisiae deletion strains, locus YLR371W, strain rom2, active compounds read low 1.01 | S. cerevisiae deletion strains, locus YLR384C, strain iki3, active compounds read low 1.02 | S. cerevisiae deletion strains, locus YLR418C, strain cdc73, active compounds read low 1.02 | S. cerevisiae deletion strains, locus YML016C, strain PPZ1, active compounds read low 1 | S. cerevisiae deletion strains, locus YML032C, strain rad52, active compounds read low 1.01 | S. cerevisiae deletion strains, locus YML120C, strain ndi1, active compounds read low 1.01 | S. cerevisiae deletion strains, locus YML124C, strain tub3, active compounds read low 1.01 | S. cerevisiae deletion strains, locus YMR058W, strain fet3, active compounds read low 1 | S. cerevisiae deletion strains, locus YMR078C, strain ctf18, active compounds read low 1 | S. cerevisiae deletion strains, locus YMR125W, strain sto1, active compounds read low 1 | S. cerevisiae deletion strains, locus YMR129W, active compounds read low 1.01 | S. cerevisiae deletion strains, locus YMR205C, strain PFK2, active compounds read low 0.998 | S. cerevisiae deletion strains, locus YMR223W, strain ubp8, active compounds read low 0.994 | S. cerevisiae deletion strains, locus YMR231W, strain pep5, active compounds read low 1.01 | S. cerevisiae deletion strains, locus YMR307W, strain GAS1, active compounds read low 1.01 and 1.02 | S. cerevisiae deletion strains, locus YNL067W, strain RPL9B, active compounds read low 1.01 | S. cerevisiae deletion strains, locus YNL071W, strain lat1, active compounds read low 1.01 | S. cerevisiae deletion strains, locus YNL128W, strain TEP1, active compounds read low 1.02 | S. cerevisiae deletion strains, locus YNL153C, strain GIM3, active compounds read low 1.01 and 0.989 | S. cerevisiae deletion strains, locus YNL175C, strain NOP13, active compounds read low 1.02 | S. cerevisiae deletion strains, locus YNL183C, strain NPR1, active compounds read low 0.971 | S. cerevisiae deletion strains, locus YNL197C, strain WHI3, active compounds read low 0.999 | S. cerevisiae deletion strains, locus YNL209W, strain ssb2, active compounds read low 1.01 | S. cerevisiae deletion strains, locus YNL224C, strain SQS1, active compounds read low 1 | S. cerevisiae deletion strains, locus YNL233W, strain BNI4, active compounds read low 1.01 | S. cerevisiae deletion strains, locus YNL248C, strain rpa49, active compounds read low 1.04 | S. cerevisiae deletion strains, locus YNL250W, strain rad50, active compounds read low 1.02 | S. cerevisiae deletion strains, locus YNL271C, strain bni1, active compounds read low 1.01 | S. cerevisiae deletion strains, locus YNL298W, strain CLA4, active compounds read low 1.03 | S. cerevisiae deletion strains, locus YNL307C, strain MCK1, active compounds read low 1 | S. cerevisiae deletion strains, locus YNL322C, strain KRE1 (second series), active compounds read low 1.02 | S. cerevisiae deletion strains, locus YNR049C, strain mso1, active compounds read low 1.01 | S. cerevisiae deletion strains, locus YNR052C, strain pop2, active compounds read low 1.01 | S. cerevisiae deletion strains, locus YOL006C, strain TOP1, active compounds read low 1 | S. cerevisiae deletion strains, locus YOL012C, strain htz1 0.959 | S. cerevisiae deletion strains, locus YOL147C, strain pex11, active compounds read low 1.01 | S. cerevisiae deletion strains, locus YOR001W, strain rrp6, active compounds read low 0.976 | S. cerevisiae deletion strains, locus YOR061W, strain CKA2, active compounds read low 1.01 | S. cerevisiae deletion strains, locus YOR069W, strain VPS5, active compounds read low 1 | S. cerevisiae deletion strains, locus YOR070C, strain gyp1, active compounds read low 1.01 | S. cerevisiae deletion strains, locus YOR080W, strain dia2, active compounds read low 1.01 | S. cerevisiae deletion strains, locus YOR083W, strain WHI5 (second series), active compounds read low 1.01 | S. cerevisiae deletion strains, locus YOR083W, strain WHI5, active compounds read low 0.979 | S. cerevisiae deletion strains, locus YOR106W, strain vam3, active compounds read low 1.03 | S. cerevisiae deletion strains, locus YOR136W, strain idh2, active compounds read low 1 | S. cerevisiae deletion strains, locus YOR144C, strain elg1, active compounds read low 1 | S. cerevisiae deletion strains, locus YOR184W, strain ser1, active compounds read low 1.01 | S. cerevisiae deletion strains, locus YOR231W, strain MKK1, active compounds read low 0.991 | S. cerevisiae deletion strains, locus YOR265W, strain rbl2, active compounds read low 1 | S. cerevisiae deletion strains, locus YOR270C, strain vph1, active compounds read low 1.04 | S. cerevisiae deletion strains, locus YOR290C, strain snf2, active compounds read low 1.02 | S. cerevisiae deletion strains, locus YOR316C, strain cot1, active compounds read low 1.01 | S. cerevisiae deletion strains, locus YPL051W, strain arl3, active compounds read low 1.02 | S. cerevisiae deletion strains, locus YPL055C, strain LGE1, active compounds read low 1.01 | S. cerevisiae deletion strains, locus YPL078C, strain atp4, active compounds read low 1.02 | S. cerevisiae deletion strains, locus YPL106C, strain sse1, active compounds read low 1.01 | S. cerevisiae deletion strains, locus YPL240C, strain hsp82, active compounds read low 1.01 | S. cerevisiae deletion strains, locus YPL241C, strain CIN2, active compounds read low 1.01 | S. cerevisiae deletion strains, locus YPL256C, strain CLN2, active compounds read low 1.06 | S. cerevisiae deletion strains, locus YPR119W, strain clb2, active compounds read low 0.996 | S. cerevisiae deletion strains, locus YPR141C, strain kar3, active compounds read low 1.01 | S. cerevisiae deletion strains, locus YPR163C, strain tif3, active compounds read low 1 | S. cerevisiae deletion strains, locus YPR167C, strain met16, active compounds read low 1 | S. cerevisiae deletion strains, strain wtn01, active compounds read low 1.01 | S. cerevisiae strains, strain wild type, active compounds read low 1
